IDE exosite inh: exo-site inhibitors of human IDE, primary screen, biochemical, fluorescence anisotropy, probe displacement | actives 6.3% (n = 17,000) | purified IDE, FL-6b probe fluorescence polarization; hits give low values | z-score at 20 µM | AID 1259349, 2017;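 active means z-score of -3 or lower, meaning strong loss of probe binding signal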;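 further: His-tagged human IDE residues 42-1019 made in E. coli with 30 nM FL-6b probe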
Target sequence (P14735 42-1019 limits assumed): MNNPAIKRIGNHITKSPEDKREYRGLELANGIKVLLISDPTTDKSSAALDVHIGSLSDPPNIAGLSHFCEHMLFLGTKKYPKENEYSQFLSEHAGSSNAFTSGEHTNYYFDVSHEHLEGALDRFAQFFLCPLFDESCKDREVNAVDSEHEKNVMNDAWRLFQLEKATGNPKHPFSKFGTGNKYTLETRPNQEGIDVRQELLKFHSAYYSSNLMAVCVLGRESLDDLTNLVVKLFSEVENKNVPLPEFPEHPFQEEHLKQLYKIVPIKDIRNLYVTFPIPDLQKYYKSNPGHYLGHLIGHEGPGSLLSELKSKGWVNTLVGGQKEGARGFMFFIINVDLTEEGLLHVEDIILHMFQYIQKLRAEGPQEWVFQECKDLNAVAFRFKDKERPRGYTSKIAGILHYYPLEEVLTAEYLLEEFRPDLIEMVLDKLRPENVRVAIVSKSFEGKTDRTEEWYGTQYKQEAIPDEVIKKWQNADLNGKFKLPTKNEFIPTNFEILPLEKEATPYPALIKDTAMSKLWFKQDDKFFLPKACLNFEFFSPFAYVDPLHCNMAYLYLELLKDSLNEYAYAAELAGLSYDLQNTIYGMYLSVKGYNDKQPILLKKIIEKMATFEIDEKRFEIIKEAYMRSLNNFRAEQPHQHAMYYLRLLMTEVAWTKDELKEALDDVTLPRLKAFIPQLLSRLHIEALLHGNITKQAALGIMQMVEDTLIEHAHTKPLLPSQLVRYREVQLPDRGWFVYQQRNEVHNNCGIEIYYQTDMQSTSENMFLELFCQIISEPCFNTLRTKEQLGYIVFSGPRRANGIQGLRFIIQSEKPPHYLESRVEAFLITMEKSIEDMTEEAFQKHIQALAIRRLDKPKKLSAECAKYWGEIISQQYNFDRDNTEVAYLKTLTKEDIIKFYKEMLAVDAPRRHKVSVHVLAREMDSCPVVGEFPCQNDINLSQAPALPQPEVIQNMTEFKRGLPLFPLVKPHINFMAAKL
Hits are given with their value; - = inactive; ! = not confirmed by another sample. The entries come from a sample that favours hits as a whole.

SMILES	IDE exosite inh
COCC(=O)N1CC2(CN(Cc3ccccc3)C2)c2c(n(C)c3cc(OC)ccc23)[C@H]1CO	-
CN(C)CC#Cc1ccc([C@@H]2[C@H](CO)N3CCCCN(C(=O)C4CCC4)C[C@@H]23)cc1	-
O=C(c1ccncc1)N1C[C@@H]2N[C@H](C1)C2c1ccc(/C=C/c2ccccc2)cc1 (stereo not given in full)	-14!
N#C[C@@H]1[C@H](c2ccc(-c3ccccc3F)cc2)[C@@H](CO)N1C(=O)C1CCC1	-
CO[C@H]1CC[C@H]2CCOc3c(C#N)cccc3C(=O)N(C)C[C@@H](c3ccccc3)CC(=O)N(C)C[C@@H]1O2	-
O=C(Nc1ccccc1)N1CCCCN2[C@H](C1)[C@H](c1ccc(C#Cc3ccccc3)cc1)[C@@H]2CO	-
COc1ccc(C#Cc2ccc([C@H]3[C@H]4CN(C)CCCCN4[C@H]3CO)cc2)cc1	-
CCC(=O)N1CCCCN2[C@H](CO)[C@H](c3ccc(C#CCOC)cc3)[C@H]2C1	-
Cc1ccc(-c2ccc([C@H]3[C@H]4CN(C(=O)Cc5ccccn5)CC(=O)N4[C@H]3CO)cc2)cc1	-
O=C(c1ccc2c(c1)OCO2)N1CC(=O)N2[C@H](CO)[C@H](c3ccc(C#Cc4ccccc4)cc3)[C@@H]2C1	-
COc1ccccc1CNC(=O)C[C@H]1CC[C@@H]2[C@@H](COc3ccc(NC(C)=O)cc3C(=O)N2C)O1	-
COc1ccccc1-c1ccc([C@H]2[C@@H](CO)N3CCCCN(Cc4ccncc4)C[C@H]23)cc1	-8.9
C[C@@H]1CN([C@@H](C)CO)S(=O)(=O)c2ccc(C#CC(C)(C)O)cc2O[C@@H]1CN(C)Cc1ccc(F)cc1	-
O=S(=O)(Cc1ccccc1)N1CCCCN2[C@H](C1)[C@@H](c1ccc(C#Cc3ccccc3)cc1)[C@@H]2CO	-
COc1ccccc1-c1ccc([C@@H]2[C@@H](C#N)N(C(=O)C3CCC3)[C@@H]2CO)cc1	-12
N#C[C@H]1[C@H](c2ccc(C#Cc3cccc(F)c3)cc2)[C@@H](CO)N1C(=O)C1CC1	-
C/C=C/c1ccc([C@H]2[C@@H](CO)N3CCCCN(C(=O)NC4CCCC4)C[C@H]23)cc1	-
COCC(=O)NC[C@H]1[C@@H](c2ccc(-c3ccccc3)cc2)[C@@H](CO)N1C(C)=O	-
Cn1cnc(S(=O)(=O)N2CCCCN3[C@H](C2)[C@@H](c2ccc(C#CC4CCCC4)cc2)[C@@H]3CO)c1	-
COCC#Cc1ccc([C@@H]2[C@@H](CO)N3CCCCN(Cc4ccncc4)C[C@H]23)cc1	-
COc1ccc(-c2ccc([C@H]3[C@H]4CN(C(=O)C5CCCC5)CC(=O)N4[C@H]3CO)cc2)cc1	-
CN1C(=O)c2cc(NC(=O)C3CCOCC3)ccc2OC[C@@H]2O[C@@H](CC(=O)NCC3CCCCC3)CC[C@H]21	-
O=C(c1ccc(F)cc1)N1CCCCN2[C@H](CO)[C@H](c3ccc(/C=C/c4ccccc4)cc3)[C@H]2C1	-
COc1ccccc1-c1ccccc1[C@@H]1[C@H](C#N)N(C(=O)C2CCC2)[C@H]1CO	-
Cc1ccc(-c2ccc([C@H]3[C@H]4CN(C(=O)NC(C)C)CC(=O)N4[C@H]3CO)cc2)cc1	-
SMILES	IDE exosite inh
O=C(CN1CCOCC1)N1C[C@@H]2N[C@H](C1)C2c1ccc(/C=C/c2ccccc2)cc1 (stereo not given in full)	-
COc1ccccc1NC(=O)N1CCCCN2[C@@H](CO)[C@H](c3ccc(-c4cccc(C#N)c4)cc3)[C@@H]2C1	-
CO[C@H]1CN(C)C(=O)c2cc(NC(=O)CC(F)(F)F)ccc2OC[C@@H](C)N(CC2CC2)C[C@@H]1C	-
O=C(c1cccnc1)N1CC(=O)N2[C@@H](CO)[C@H](c3ccc(/C=C/c4ccccc4)cc3)[C@@H]2C1	-15
Cc1nc(N2[C@@H](C#N)[C@H](c3ccccc3)[C@@H]2CO)sc1C	-
CCS(=O)(=O)N1CC(=O)N2[C@H](CO)[C@@H](c3ccc(-c4ccccc4F)cc3)[C@@H]2C1	-11
CCC(=O)N1[C@H](CO)[C@H](c2ccccc2)C12CN(C(=O)Nc1ccccc1F)C2	-
COc1ccc(C#Cc2ccc([C@@H]3[C@H](CO)N4CCCCN(C(=O)Nc5ccccc5)C[C@@H]34)cc2)cc1	-
COc1ccc(C#Cc2ccc([C@H]3[C@H](CO)N4C(=O)CN(C(=O)NC(C)C)C[C@@H]34)cc2)cc1	-
C/C=C/c1ccc([C@@H]2[C@@H](CN(CC)C(C)=O)N(C(=O)C3CCC3)[C@H]2CO)cc1	-
OC[C@@H]1[C@H](c2ccccc2)C2(CN(Cc3ccccc3F)C2)N1Cc1ccccc1F	-
CS(=O)(=O)N1CC(=O)N2[C@H](C1)[C@H](c1ccc(C#Cc3ccccc3)cc1)[C@@H]2CO	-5.33
CCS(=O)(=O)N1CC(=O)N2[C@H](CO)[C@@H](c3ccc(-c4ccc(F)cc4)cc3)[C@H]2C1	-
CCC(=O)N1CCCCN2[C@H](CO)[C@H](c3ccc(C#Cc4ccccc4)cc3)[C@@H]2C1	-8.8
Cc1ccccc1-c1ccc(C2[C@H]3CNC[C@@H]2N3S(=O)(=O)c2cn(C)cn2)cc1 (stereo not given in full)	-4.9
CS(=O)(=O)N1[C@@H](C#N)[C@H](c2ccc(-c3ccccc3F)cc2)[C@@H]1CO	-5.2
COCC(=O)N1[C@H](C#N)[C@@H](c2ccccc2)[C@H]1CO	-
C[C@@H](O)C#Cc1ccc([C@@H]2[C@H](CO)N3CCCCN(C(=O)c4cccc(F)c4)C[C@@H]23)cc1	-
O=C(C[C@@H]1CC[C@H]2[C@@H](COC[C@@H](O)CN2C(=O)Nc2ccccc2)O1)NCc1ccccc1F	-
Cn1cnc(S(=O)(=O)N2CCCCN3[C@H](CO)[C@@H](c4ccc(-c5ccccc5F)cc4)[C@H]3C2)c1	-
COc1cccc(C(=O)Nc2ccc3c(c2)C(=O)N(C)[C@@H]2CC[C@H](CC(=O)NCc4ccc(F)cc4)O[C@H]2CO3)c1	-
COc1ccccc1-c1ccccc1[C@@H]1[C@@H](C#N)N(C(=O)C2CCC2)[C@H]1CO	-
COc1ccccc1C#Cc1ccc([C@@H]2[C@@H](C#N)N(C(=O)C3CCC3)[C@H]2CO)cc1	-4.8
COc1cccc(C#Cc2ccc([C@@H]3[C@H](C#N)N(C(=O)c4ccccn4)[C@H]3CO)cc2)c1	-
C/C=C/c1ccc([C@@H]2[C@@H](CO)N3CCCCN(C(=O)Nc4ccc(OC)cc4)C[C@H]23)cc1	-
SMILES	IDE exosite inh
C/C=C/c1ccc([C@@H]2[C@@H](CN(C)C(=O)CC)N(C(=O)NCCC)[C@H]2CO)cc1	-
N#C[C@H]1[C@H](c2ccc(-c3ccccc3F)cc2)[C@H](CO)N1C(=O)C1CCC1	-3.1
Cc1ccccc1-c1ccccc1[C@@H]1[C@@H](C#N)N(C(=O)c2ccc(F)cc2)[C@H]1CO	-
CS(=O)(=O)N1CC(=O)N2[C@H](CO)[C@@H](c3ccc(C#CCc4ccccc4)cc3)[C@@H]2C1	-
C/C=C/c1ccc([C@@H]2[C@@H](CN(CCC)C(C)=O)N(C(C)=O)[C@H]2CO)cc1	-
N#C[C@@H]1[C@@H](c2ccccc2-c2ccccc2)[C@H](CO)N1C(=O)Cc1cccnc1	-
O=C(C1CCCC1)N1CC2(C1)[C@H](c1ccccc1)[C@H](CO)N2Cc1ccc(Cl)cc1	-
CCC(=O)N1CC2(C1)[C@H](c1ccc(-c3cccc(C)c3)cc1)[C@@H](CO)N2S(C)(=O)=O	-
